Source: PubChem BioAssay (NCI)
Compounds without any hit were thinned out: in the full panel of roughly 83,000, 20% have a hit.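 How to read the values: 0–100, growth inhibition (40 = 60% inhibited); 0, no net growth; -100 to 0, cell death (-40 = 40% of starting cells died; -100 = all dead).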 Values without a mark were called inactive. Calls of active or inactive are those of the source. The calls were made as follows: active = growth percent below 10; inactive = the rest.

Experiments:
Assay in all cases: NCI-60 one-dose screen, 48 h (100 = growth as untreated, 0 = no growth, -100 = all killed)
Conditions in all cases: 10 µM unless noted
DU-145 prostate = system: DU-145 prostate
K-562 leukemia = system: K-562 leukemia
MALME-3M melanoma = system: MALME-3M melanoma
MDA-MB-231 breast = system: MDA-MB-231 breast
RXF 393 renal = system: RXF 393 renal
SF-268 CNS = system: SF-268 CNS
SF-295 CNS = system: SF-295 CNS
SF-539 CNS = system: SF-539 CNS
UACC-257 melanoma = system: UACC-257 melanoma
M14 melanoma = system: M14 melanoma

SMILES | growth (DU-145 prostate) | growth (K-562 leukemia) | growth (MALME-3M melanoma) | growth (MDA-MB-231 breast) | growth (RXF 393 renal) | growth (SF-268 CNS) | growth (SF-295 CNS) | growth (SF-539 CNS) | growth (UACC-257 melanoma) | growth (M14 melanoma)
O=C1CCCCN1c1ccc(C2=NCCCN2)cc1 | 103% | 80.6% | 77.4% | 88.6% | 90.4% | 92% | 85.1% | 64.7% | 111% | 104%
Cc1ccc2cnc(N)c(C#Cc3cc(C(=O)Nc4ccc(CN5CCN(C)CC5)c(C(F)(F)F)c4)cnc3C)c2c1 | -95% (active) | -43% (active) | -74.7% (active) | -70.5% (active) | -91.2% (active) | 17.4% | 37.4% | -85.9% (active) | 31.9% | -90.3% (active)
O=C(Nc1ccc(Oc2cccc(Cl)c2)c(Cl)c1)c1cccnn1 | 86.3% | 77% | 104% | 95.5% | 90.3% | 83.9% | 82.2% | 95.3% | 104% | 92.8%
COc1ccc(C2CC(c3ccccc3)=NN2C(=O)c2cc(OC)c(OC)c(OC)c2)cc1O (stereo not given) | 25.8% | 14.1% | 81.8% | 8.45% (active) | -9.96% (active) | 49.9% | 5.83% (active) | -15.7% (active) | 66.2% | 13.4%
O=Nc1ccc(NC(=O)Nc2ccc([N+](=O)[O-])cc2)cc1 | 113% | 58.8% | 102% | 87% | 119% | 104% | 98.1% | 101% | 104% | 102%
CCCCNC(=O)c1ccc2c(c1)nc(-c1ccccc1)n2C1CCCCC1 | 103% | 75.8% | 100% | 96.1% | 120% | 104% | 95.4% | 105% | 109% | 89.8%
COc1cc(O)c2c(=O)c3c(CC=C(C)C)cc(OC)c(O)c3oc2c1 | 19.5% | 12.2% | 66.9% | 24.3% | 13.7% | 51.9% | 42.2% | 6.54% (active) | 63.1% | 15.6%
Cc1ccc(S(=O)(=O)OCC#CCOS(=O)(=O)c2ccc(C)cc2)cc1 | 52.2% | 40.2% | -65.9% (active) | 57.9% | 58.6% | 53.8% | 42.2% | 81.9% | 66.8% | 43.6%
CC1(C)CC(=O)C2=C(C1)C(c1ccc(Cl)cc1)n1ncc(C#N)c1N2 (stereo not given) | 108% | 106% | 102% | 93.6% | 107% | 103% | 101% | 87.6% | 101% | 108%
COCCn1cc(-c2nc(-c3cn(CCOC)c4ncccc34)cs2)c2cc(F)ccc21 | 86.1% | 63.7% | 95.3% | 44.9% | 86.5% | 91.6% | 74.7% | 76.1% | 69.5% | 66.6%
CCOC(=O)C/C(=N\Nc1cc(=O)[nH]c2ccc(C)cc12)C(=O)OCC | 108% | 89.4% | 98% | 96.3% | 108% | 99.5% | 105% | 103% | 105% | 106%
CN(C)c1ccc([C@@H](C(=O)Nc2cccc([N+](=O)[O-])c2)N(C(=O)c2cc3ccccc3[nH]2)c2cccc([N+](=O)[O-])c2)cc1 | 107% | 100% | 96.5% | 96.5% | 100% | 97.4% | 100% | 90.3% | 93.4% | 93.7%
Cc1ccc(NC(=O)c2cc3ccccc3cc2O)c(C)c1 | 96.3% | 63.6% | 69.8% | 97.8% | 113% | 102% | 94.1% | 78.7% | 86.3% | 86.9%
O=C1/C(=C/c2c[nH]c(=O)[nH]c2=O)SC(=S)N1Cc1ccccc1 | 102% | 101% | 97.6% | 101% | 110% | 95.2% | 102% | 96.9% | 104% | 98.8%
COc1ccc2cc(-c3nc4ccc(C)cn4c3NCc3ccco3)c(=O)[nH]c2c1 | 71.7% | 74.3% | 75.4% | 49.6% | 73.4% | 71.6% | 74.8% | 65.5% | 103% | 86.8%
C#CCOc1cccc(Nc2ncnc3c2ncn3C2CCN(C(=O)CCl)C2)c1 (stereo not given) | -95.4% (active) | 0.116% (active) | -84% (active) | -61.2% (active) | -79.4% (active) | -31.6% (active) | 53.4% | -68.5% (active) | 13.1% | -48.6% (active)
C=CN(C(=O)N1CCN(c2cc3c(cc2F)c(=O)c(C(=O)O)cn3C2CC2)CC1)c1nc(-c2ccc(Cl)cc2)cs1 | 81.1% | 47.6% | 89.9% | 76.4% | 53.3% | 44.7% | 58.6% | 67% | 87.6% | 60.2%
CCNC(=O)N1CCc2c(Br)c3c(c(OC)c2C1Cc1ccc(OC)cc1)OCO3 (stereo not given) | 54.5% | 20% | 33.8% | 47.3% | 17% | 43.5% | 25.5% | 22.6% | 65.4% | 11.6%
Cc1ccc2c(/C=C/C(=O)c3cc(CN4CCOCC4)c(O)c4nc(C)ccc34)cc(CN3CCOCC3)c(O)c2n1 | -55.9% (active) | 1.93% (active) | 42.9% | 11.5% | -74.5% (active) | 13.2% | 23% | -29.4% (active) | 7.95% (active) | -20.1% (active)
C=CN(C(=O)N1CCN(c2cc3c(cc2F)c(=O)c(C(=O)O)cn3C2CC2)CC1)c1nc(-c2ccccc2)cs1 | 107% | 94.8% | 107% | 90.4% | 103% | 99.4% | 95.7% | 96.5% | 100% | 105%
CS(=O)(=O)Nc1cc(-c2ccc3ncnc(Nc4ccc(F)c(Cl)c4)c3c2)ccc1Cl | 39.8% | 39.4% | 53.4% | 54.3% | 22% | 52.7% | 15.6% | 52.1% | 59.6% | 46.8%
Cn1cc(-c2csc(-c3cn(C)c4ccccc34)n2)c2cnccc21 | 29.2% | -39.2% (active) | -92.4% (active) | -17.7% (active) | -40.7% (active) | 45.1% | -73.1% (active) | -87% (active) | -58.2% (active) | -82.6% (active)
COc1ccc2c(c1)CC[C@@H]1[C@@H]2CC[C@]2(C)c3c(cc(C#N)c4c3sc3ccccc34)C[C@@H]12 | 121% | 88.5% | 108% | 107% | 106% | 100% | 103% | 105% | 99.9% | 161%
COc1ccc(-c2cc(C(=O)N3N=C(c4ccc(N)cc4)CC3c3ccc(Cl)cc3)c3cc(OC)ccc3n2)cc1 (stereo not given) | 83.7% | 14.6% | 62.1% | 85% | 78.9% | 68.4% | 66.7% | 15.4% | 77.2% | 5.95% (active)
COc1ccc2c(c1)oc1c(C)c3c(c(C)c12)C(=O)N(CCOS(C)(=O)=O)C3=O | 106% | 96% | 90.1% | 90.7% | 116% | 92.3% | 103% | 92.2% | 125% | 103%
CN(C)CCn1c(=O)c2ccccc2n2nc3ccccc3c12 | 101% | 86.5% | 92.4% | 90.8% | 74.3% | 98.6% | 75% | 87.9% | 105% | 92.1%
